p53 reactivation = re-activators of mutant p53; Potency, µM (series often up to 92.2 µM), for the others: at the highest dose activity change, positive = activation, usual class: activators; hit rate 0.063% among 320,000; H1299 p53-A138V BP100-luciferase reporter, luminescence, 24 h; note: potency is the fitted concentration of half-maximal effect; % of control where 0% means no effect; nearly all actives have a fitted effect of over 45% in size
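p53-null H1299 cells stably carrying temperature-sensitive p53-A138V and a BP100-luciferase reporter were pinned with compounds (4-point, 1:5 series) and held 24 hrs at 37 deg C. Luminescence was read 10 min after detection reagent.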
A549 viability = counter-screen for Nrf2 inhibitors: cytotoxicity in A549 cells | Potency, µM (series often up to 46 µM), for the others: at the highest dose activity change, negative = cytotoxicity, hits mostly inhibitors | A549 ARE-Fluc cells, CellTiter-Fluor viability, 18-24 h | hit rate 0.16% among 390,000; note: potency is the fitted concentration of half-maximal effect; % is set by controls: 0 for no effect and ±100 for the full control effect
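Cytotoxicity counterscreen: CellTiter-Fluor fluorescence was measured in A549 ARE_Fluc cells after 18-24 h of compound exposure in a concentration series. The subsequent BugLite luminescent read reports ARE-luciferase activity.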
BRCA1 expr act = increases BRCA1 expression; MCF7-BRCA1-FFLuc reporter, luminescence, 48 h; response scale: scaled: vehicle 0%, 10 µM genistein 100%; Potency, µM (series often up to 46.1 µM), inactives show top-dose activation, actives largely listed as activators; hit rate 1.1% among 380,000; note: potency is the fitted concentration of half-maximal effect; nearly all actives have a fitted effect of over 80% in size
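Using MCF7 cells harboring a BRCA1 firefly luciferase reporter, plated 2 h before compound pinning, the screen measured luminescence after 48 h incubation. Responses were normalized to DMSO and 10 microM genistein, then fitted for concentration-effect.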
Nrf2 inh = inhibitors of Nrf2 signaling; hit rate 2.1% among 360,000; A549 ARE-Fluc reporter, luciferase luminescence, 18-24 h; AID 504444; Potency, µM (series often up to 46 µM), for inactives: at the top dose activity change, negative = inhibition, hits mostly inhibitors; note: potency is the fitted concentration of half-maximal effect; % is set by controls: 0 for no effect and ±100 for the full control effect; nearly all actives have a fitted effect of over 60% in size
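Concentration-response testing used A549 ARE_Fluc cells at 5000 cells/well. Following an 18-24 h compound incubation, viability was read by fluorescence (Ex 405/Em 525) and luciferase output by luminescence.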
IL2 activator = activators of IL-2 | IL-2 activation reporter assay, cell-based qHTS; stimulated with anti-CD3/CD4/CD28 beads; in transgenic mouse T cells | activation, % (series mostly up to about 46 µM) | hit rate 0.065% among 360,000 | AID 652025; in the data active = activation above about 50%; inconclusive = mostly about 30% to 49%; note: 0% is about no effect
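Quantitative HTS in unstimulated transgenic mouse T cells, with memory T cells as non-tolerant control and PMA/ionomycin as tolerance-bypass control. Compound pretreatment lasted 60 minutes before 18 h bead stimulation; EGFP/DsRed fluorescence read.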
Nrf2 ARE act = Nrf2 pathway activation | AREc32 ARE-luciferase reporter (MCF7-derived line), luminescence, 24 h | Potency, µM (titrated, usually from 46.1 µM), for inactives: at the top dose activation, usual class: activators | hit rate 0.31% among 410,000 | AID 624171; note: potency is the fitted concentration of half-maximal effect; % of control where 0% means no effect; nearly all actives have a fitted effect of over 65% in size
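AREc32_Fluc, 1000 cells/well, OPTI-MEM + 5% FBS, o/n 37 deg C 5% CO2; 23 nL cpd by pin tool, 24 hr; Steady-Glo 30 min RT, luminescence.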
Active calls of the source: *; ? = inconclusive; · = not tested or not shown. A selection: hits, their analogues and other compounds. The true share with any hit is near 3.2%. Unless noted, calls come from the whole dose curve; as a rule, active = well fitted curve in the direction sought with a large enough effect; inconclusive = small, poorly fitted or top-dose-only effect, or another doubt; inactive = no such curve, though single readings can be large; an effect the other way counts as inactive or inconclusive.

SMILES	p53 reactivation	A549 viability	BRCA1 expr act	Nrf2 inh	IL2 activator	Nrf2 ARE act
Cc1ccccc1C(=O)Nc1sc2c(c1C(=O)O)CCC(C(C)(C)C)C2 (stereo unspecified)	·	-19%	·	3.7µM*	·	-3%
c1ccc2c(c1)-c1cccc3cccc-2c13	-1%	1%	15%	-3%	-1	0%
O=c1cccc2n1CC1CC2CN(Cc2cccc(Cl)c2Cl)C1 (stereo unspecified)	-2%	-4%	-25%	21µM*	1	2%
C[C@@H]1O[C@@H](O[C@@H]2C=C3CCC4C(CC[C@]5(C)[C@@H](c6ccc(=O)oc6)CC[C@]45O)[C@@]3(C)CC2)[C@H](O)[C@H](O)[C@H]1O (stereo partly specified)	-7%	?	?	?	0	-2%
O=C(C1CCN(S(=O)(=O)c2ccc(Br)s2)CC1)N1CCN(c2cccc(C(F)(F)F)c2)CC1	·	-11%	·	2.9µM*	·	0%
O=C(NCCSc1c(-c2ccc(F)cc2)[nH]c2ccccc12)c1ccc(S(=O)(=O)N2CCOCC2)cc1	·	-9%	·	?	·	3%
CC(Sc1ncnc2sccc12)C(=O)Nc1ccc(S(=O)(=O)N2CCOCC2)cc1 (stereo unspecified)	·	1%	-11%	?	-6	2%
CC[n+]1c(-c2ccccc2)c2cc(N)ccc2c2ccc(N)cc21	·	?	-89%	15µM*	-6	-3%
NCC(=O)c1ccc2ccccc2c1	·	·	5%	·	·	·
O=C(CC1CCCCC1)N1CCC(c2nc(-c3ccc(S(=O)(=O)N4CCCC4)cc3)no2)CC1	-3%	-22%	-69%	21µM*	0	0%
Cc1c(C(=O)N2CCC3(CC2)OCCO3)oc2ccc(S(=O)(=O)N3CCOCC3)cc12	-1%	3%	5%	-20%	-1	0%
O=C(N/N=C/c1c(O)n(Cc2ccccc2)c(=O)[nH]c1=O)c1ccccc1O	32µM*	-4%	-43%	-2%	-4	1%
O=P1(Oc2ccccc2)CC=CC(COCc2ccccc2)O1 (stereo unspecified)	·	-4%	·	5%	·	·
CC(=O)c1cn(Cc2ccccc2F)c2ccccc12	6%	-8%	-27%	5.8µM*	-1	3%
COc1ccc(C(=O)C2CCCN(Cc3cnc(C)s3)C2)c(OC)c1 (stereo unspecified)	-2%	-7%	-40%	21µM*	-1	5%
Cc1ccc(N/N=C/C=C/c2ccco2)cc1	·	4%	7.9µM*	19%	-1	?
O=Nc1c(O)c2ccccc2c2ccccc12	·	?	-32%	23µM*	-1	-3%
C=CC[C@H](CC(=O)N(CCO)Cc1ccccc1)C(=O)NC[C@H](OC(=O)[C@@H](CC=C)CC(=O)OC(C)(C)C)c1ccccc1	1%	?	-58%	18µM*	-3	-4%
O=Cc1cn(Cc2ccccc2F)c2ccccc12	-7%	-13%	-44%	-18%	0	5%
N#CC(C#N)=NNc1ccc(-n2ccc(C(F)(F)F)n2)cc1	7%	?	-50%	16µM*	-2	0%
CCOC(=O)Cn1c(=O)oc2cc(S(=O)(=O)N3CCN(c4ccccc4F)CC3)ccc21	·	?	·	3%	·	0%
Cc1cc[n+](Cc2ccccc2)cc1	1%	-1%	-2%	18µM*	-2	0%
CCOC(=O)c1ccc(N2C(=O)c3n[nH]c(-c4cccs4)c3C2c2ccc(Cl)cc2Cl)cc1 (stereo unspecified)	·	-14%	-77%	?	·	-5%
COc1cc([C@@H]2c3cc4c(cc3[C@H](O)[C@H]3COC(=O)[C@@H]23)OCO4)cc(OC)c1OC	·	-12%	-51%	?	·	·
CCOc1ccc(-n2c(/C=C/c3ccccc3)nc3ccccc3c2=O)cc1	·	2%	·	·	·	4%
SMILES	p53 reactivation	A549 viability	BRCA1 expr act	Nrf2 inh	IL2 activator	Nrf2 ARE act
COC12C(COC(N)=O)C3=C(C(=O)C(C)=C(N)C3=O)N1CC1C2N1C (stereo unspecified)	-4%	-23%	-86%	0%	0	2%
O=C(CNC(=O)c1cccc(S(=O)(=O)N2CCc3ccccc32)c1)Nc1ccccc1Br	·	-7%	-5%	?	-3	-2%
Cc1ccc(NC(=O)Nc2cc3c(cc2N2CCCCC2)n(C)c(=O)n3C)cc1Cl	·	-19%	-55%	21µM*	·	0%
O=C(N1CCCCCC1)N1CC1	·	-7%	25%	6%	1	0%
O=C1NCc2c1c1c3ccccc3[nH]c1c1[nH]c3ccccc3c21	·	-21%	-59%	?	·	·
C[C@]12CCC3C(CC[C@H]4[C@@H](O)[C@H](O)CC[C@]34C)C1CCC2=O (stereo partly specified)	·	1%	-18%	1%	1	3%
O=C(CI)c1ccc(Cl)cc1	·	·	16%	·	·	·
Nc1ccc2c(c1)Cc1cc([N+](=O)[O-])ccc1-2	?	-5%	10µM*	6%	-5	6%
CCc1cccc(NC(=O)c2ccc(NC(=O)N3CCSc4ncccc43)cc2)c1	·	-10%	·	?	·	5%
CCn1nc(C)c(CN2CCCC(C(=O)c3cccc(OC(C)C)c3)C2)c1C (stereo unspecified)	-2%	0%	-14%	10µM*	1	0%
COc1cc(C)c(C(=O)CC(=O)c2c(C)cc(OC)cc2C)c(C)c1	·	1%	-86%	?	-1	2%
COC(=O)[C@@H](Cc1ccccc1)N(Cc1ccccc1)S(=O)(=O)N(Cc1ccccc1)[C@H](Cc1ccccc1)C(=O)OC	9%	-2%	-31%	?	0	7%
COc1ccc(C(=O)Nc2ccccc2-c2nnn(CC(=O)Nc3ccc4c(c3)OCCO4)n2)cc1	2%	-4%	-22%	?	0	0%
COc1ccc(CC2c3cc(OC)c(OC)cc3CCN2C)cc1O (stereo unspecified)	2%	-1%	7%	11%	0	-1%
CCN(CC)S(=O)(=O)c1ccc2c(c1)c(=O)c(C(=O)NCc1ccccc1OC)cn2C	·	14%	-26%	?	·	0%
